Experimental data as given in the OligoGym collection.
Note: reference of the scale not given here.

Each sequence was assayed against ECH1 (assay: pooled miR-30 sensor sort-seq; sequence = guide strand). Conditions: shRNA.
With TTGTGCAGAGGAGCCAGTGAGG the sensor-assay potency score (higher = more potent) was -1.37. AAATCTTGTTGAAGCACTCTAC gave a sensor-assay potency score (higher = more potent) of 0.264. In the case of TCTTTGTCTGGGAACACCCGGC, the sensor-assay potency score (higher = more potent) is reported as -0.283. Work on TATCGAGTGATGATGTCACGGA yielded a sensor-assay potency score (higher = more potent) of -0.0973. In the case of TTGTTCTCAGTCGTGGCCTGGA, the sensor-assay potency score (higher = more potent) is reported as -0.493. In the case of TTGGGCTGCAGGATGTCCGAAG, the sensor-assay potency score (higher = more potent) is reported as -0.857. Work on TTGAAGGTCTCCTGGTATCGAG yielded a sensor-assay potency score (higher = more potent) of -0.974. TCTTGTTGAAGCACTCTACCAT showed a sensor-assay potency score (higher = more potent) of 0.331. TCGTCAGCCATCATCTTGCGGG showed a sensor-assay potency score (higher = more potent) of -0.729. TCTTGCTGGAAATCTCGGCCGC gave a sensor-assay potency score (higher = more potent) of -0.461. In the case of TTTGTCTGGGAACACCCGGCTG, the sensor-assay potency score (higher = more potent) is reported as -1.1. TTGACCAGGCTCTGGTTCCCGA showed a sensor-assay potency score (higher = more potent) of -0.944. In the case of TTCTGCGCAGACGTCACACGAA, the sensor-assay potency score (higher = more potent) is reported as -0.688.

The sequences below were run against EDDM3B in the same assay as above. Conditions: shRNA.
ATATGCTCGATTTTGTACCATG showed a sensor-assay potency score (higher = more potent) of -1.24. With TAGAAAGCACTGAATACTCTAC the sensor-assay potency score (higher = more potent) was -0.181. Work on ATCTTTAGGTCTTCTATGCTAT yielded a sensor-assay potency score (higher = more potent) of -0.978. Work on TCAATGTAGTTGAAGCTCCTGC yielded a sensor-assay potency score (higher = more potent) of 0.357. With TTTCGGAAGCGATCCATCCAGT the sensor-assay potency score (higher = more potent) was -0.761. TTGCTCTGTACAAGCAGTGTGC showed a sensor-assay potency score (higher = more potent) of -0.53. In the case of TTGGACTTAAGTAGTGCTGTTT, the sensor-assay potency score (higher = more potent) is reported as -0.357. TATGCTATCAACATACCCGTCC was tested, and the sensor-assay potency score (higher = more potent) was 0.462. TTTGAGAGGATTCTGGACCCAT was tested, and the sensor-assay potency score (higher = more potent) was 0.578.

Each sequence was assayed against EDF1 in the same assay as above. Conditions: shRNA.
With TTTCGTGGCCAGGTCCTTCTGC the sensor-assay potency score (higher = more potent) was -0.179. With TTCTCATTGATTTTCGTGGCCA the sensor-assay potency score (higher = more potent) was -0.538. TGTTCTTGGTAATAGAATGTTG gave a sensor-assay potency score (higher = more potent) of -1.17. Sequence TTTGACAGCAGGAATGGGCTGG has a sensor-assay potency score (higher = more potent) of 0.46. TTGCTCTGCCGACCTTGCTGGA was tested, and the sensor-assay potency score (higher = more potent) was -1.14. TCATAGTCCGCGATCACCTGTG gave a sensor-assay potency score (higher = more potent) of 0.11. Work on AATAGAATGTTGTTTGTTCTGG yielded a sensor-assay potency score (higher = more potent) of -0.0468. With TTGCGCAGCACCGTCACCGTGT the sensor-assay potency score (higher = more potent) was -0.348. With TGCAGCTCCTCTGTCTCCCGGT the sensor-assay potency score (higher = more potent) was -0.285. For ATTTCTTGGAAGTCTCCACATC, the sensor-assay potency score (higher = more potent) was -1.38. With TTTCCAATGTCCTTTCCCCGGA the sensor-assay potency score (higher = more potent) was -0.772. In the case of TCTTGGTAATAGAATGTTGTTT, the sensor-assay potency score (higher = more potent) is reported as -1.13.

Each sequence was assayed against EFCAB6 in the same assay as above. Conditions: shRNA.
With TAAGAGAACATCCACATTCTTC the sensor-assay potency score (higher = more potent) was -0.398. With TTCACTTAACAGCTGATCCTTT the sensor-assay potency score (higher = more potent) was 0.362. Sequence TTTCATAACAGTCTTAATGTTT has a sensor-assay potency score (higher = more potent) of -0.893. Sequence TAGTTTGTAACAGAAATCCTTA has a sensor-assay potency score (higher = more potent) of -0.465.
